Test results as given in PubChem BioAssay (Tox21).
Records with an inconclusive call do not appear. The source made the active and inactive calls. Unless noted, the call rests on the fitted dose curve; in most records, active means well fitted curve in the direction sought with a large enough effect in the repeat runs; inconclusive means weak or mixed curves; inactive means no such curve, though single readings can be large; an effect the other way counts as inactive or inconclusive.

How the values were obtained:
[1] = qHTS assay for small molecule agonists of the p53 signaling pathway (AID 651631; calls by dose curve; further: nearly all actives have a fitted effect of over 15% in size)
In short: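 HCT-116 cells carrying a stable p53 response element–beta-lactamase reporter were plated, rested 5 h at 37 °C, then exposed to compound in DMSO for 16 h at 37 °C; reporter activity was read as FRET substrate fluorescence after 2 h at room temperature.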

[2] = qHTS assay for small molecules that induce genotoxicity in human embryonic kidney cells expressing luciferase-tagged ATAD5 (AID 651632); further: nearly all actives have a fitted effect of over 15% in size
In short: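 Increased luciferase signal from ATAD5-tagged reporter cells indicates DNA-damage-driven ATAD5 induction. HEK293T cells are treated for 16 hr at 37C before detection with Amplite.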

[3] = qHTS assay for small molecule agonists of the p53 signaling pathway - cell viability (AID 651633; calls by dose curve; further: series mostly up to about 83 µM; nearly all actives have a fitted effect of over 30% in size)
In short: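 p53RE-bla cells were treated with compound for 16 hours at 37 C. Cytotoxicity was then measured as CellTiter-Glo luminescence after 30 min at room temperature.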

[4] = qHTS assay for small molecules that induce genotoxicity in human embryonic kidney cells expressing luciferase-tagged ATAD5 - cell viability (AID 651634; calls by dose curve; further: nearly all actives have a fitted effect of over 25% in size)
In short: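 Cytotoxicity counterscreen in HEK293T cells bearing an ATAD5-luciferase reporter: live-cell protease activity measured by CellTiter-Fluor fluorescence after 15.5 hr compound exposure.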

[5] = qHTS assay for small molecule disruptors of the mitochondrial membrane potential - cell viability (AID 720634; calls by dose curve;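 further: human HepG2 liver cancer cells; series mostly up to about 83 µM; nearly all actives have a fitted effect of over 20% in size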)
In short: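 After overnight attachment at 37 C, HepG2 cells received compound or DMSO vehicle for 1 hr. Viability is then taken from ATP-driven luminescence following a 30 min room-temperature CellTiter-Glo step.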

[6] = qHTS assay for small molecule disruptors of the mitochondrial membrane potential (AID 720635)
In short: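 HepG2 cells exposed to compound 1 hr at 37C, then Mito-MPS dye 30 min. Ratio read of aggregate (540/590 nm) versus monomer (490/535 nm) fluorescence.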

[7] = qHTS assay to test for compound auto fluorescence at 590 nm (red) in HepG2 cells (AID 720674)
In short: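 HepG2 cells, 2,000 per well in MEM with 10% FBS, attached overnight at 37 C, then got 23 nL compound or DMSO. After 1 hr at 37 C, 5% CO2, red fluorescence was read at 540/590 nm against Rose Bengal sodium as reference.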

[8] = qHTS assay to test for compound auto fluorescence at 535 nm (green) in HepG2 cells (AID 720675)
[9] = qHTS assay to test for compound auto fluorescence at 460 nm (blue) in HEK293 cells (AID 720678)
In short: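 Blue-channel (Ex/Em 405/460 nm) intensity measured in HEK293 cultures after overnight compound exposure at 37C; signal expressed relative to triamterene. Cells plated 2,000 per well in 10% dialyzed FBS medium and allowed 4-5 hr to attach.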

[10] = qHTS assay to test for compound auto fluorescence at 590 nm (red) in HEK293 cells (AID 720679)
In short: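 Red-channel autofluorescence (Ex/Em 540/590 nm; Rose Bengal sodium reference) was measured after overnight 37C, 5% CO2 exposure of attached HEK293 cells, 2,000 per well in medium with 10% dialyzed FBS.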

[11] = qHTS assay to test for compound auto fluorescence at 535 nm (green) in HEK293 cells (AID 720680)
[12] = qHTS assay to test for compound auto fluorescence at 460 nm (blue) in HEK293 cell free culture (AID 720681)
In short: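 Compounds were added to cell-free DMEM with 10% FBS and fluorescence read directly. The blue channel used 405 nm excitation and 460 nm emission, with triamterene as the reference fluorophore.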

[13] = qHTS assay to test for compound auto fluorescence at 535 nm (green) in HEK293 cell free culture (AID 720682)
In short: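 Read-out: 485/535 nm fluorescence intensity, calibrated against fluorescein. Medium only (DMEM + 10% FBS, no cells); test compound or DMSO vehicle added by pintool before plate reading.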

[14] = qHTS assay to test for compound auto fluorescence at 590 nm (red) in HEK293 cell free culture (AID 720683)
In short: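 Cell-free wells of DMEM with 10% FBS received compound, and intrinsic fluorescence was read at excitation/emission 540/590 nm. Values expressed as equivalence to Rose Bengal sodium.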

[15] = qHTS assay to test for compound auto fluorescence at 460 nm (blue) in HepG2 cell free culture (AID 720685)
In short: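 Compound (23 nL) or DMSO pinned into cell-free MEM with 10% FBS; blue fluorescence read at 405/460 nm excitation/emission, expressed as auto-fluorescence equivalency to triamterene.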

[16] = qHTS assay to test for compound auto fluorescence at 535 nm (green) in HepG2 cell free culture (AID 720686)
[17] = qHTS assay to test for compound auto fluorescence at 460 nm (blue) in HepG2 cells (AID 720687)
In short: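 HepG2 cells in MEM with 10% FBS, attached overnight at 37 C, were exposed to compound or DMSO for 1 hr at 37 C, 5% CO2. Blue fluorescence was read at 405/460 nm, with triamterene as reference fluorophore.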

[18] = qHTS assay to test for compound auto fluorescence at 590 nm (red) in HepG2 cell free culture (AID 720684)
In short: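 Compound was pinned into wells holding MEM with 10% FBS and no cells, and red fluorescence was read at Ex/Em 540/590 nm. Signal is expressed as auto fluorescence equivalency relative to Rose Bengal sodium.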

[19] = biological target: Glucocorticoid receptor (Homo sapiens) (UniProt P04150); test: qHTS assay to identify small molecule agonists of the glucocorticoid receptor (GR) signaling pathway (AID 720691; active means well fitted activation curve with a large enough effect in the signal ratio in the repeat runs, not every such curve was filed as active; the % refers to the signal ratio)
In short: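 Agonist mode in a HeLa line carrying a GRE-controlled beta-lactamase reporter. Compounds act for 18 h at 37 C before a 2 h room-temperature FRET substrate step and fluorescence reading.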

[20] = biological target: Glucocorticoid receptor (Homo sapiens) (UniProt P04150); test: qHTS assay to identify small molecule antagonists of the glucocorticoid receptor (GR) signaling pathway (AID 720692; active means well fitted inhibition curve with a large enough effect in the signal ratio in the repeat runs, not every such curve was filed as active; the % refers to the signal ratio)
In short: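 Cells plated, rested 4 h at 37 C/5% CO2; compounds in DMSO pin-transferred; dexamethasone added to 5 nM final; 18 h at 37 C; B/G FRET substrate added, 2 h room temperature; fluorescence measured.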
On the % scale 0 is the no-effect control and ±100 the full control effect.

Sequence of Glucocorticoid receptor (Homo sapiens) (P04150 whole entry, looked up): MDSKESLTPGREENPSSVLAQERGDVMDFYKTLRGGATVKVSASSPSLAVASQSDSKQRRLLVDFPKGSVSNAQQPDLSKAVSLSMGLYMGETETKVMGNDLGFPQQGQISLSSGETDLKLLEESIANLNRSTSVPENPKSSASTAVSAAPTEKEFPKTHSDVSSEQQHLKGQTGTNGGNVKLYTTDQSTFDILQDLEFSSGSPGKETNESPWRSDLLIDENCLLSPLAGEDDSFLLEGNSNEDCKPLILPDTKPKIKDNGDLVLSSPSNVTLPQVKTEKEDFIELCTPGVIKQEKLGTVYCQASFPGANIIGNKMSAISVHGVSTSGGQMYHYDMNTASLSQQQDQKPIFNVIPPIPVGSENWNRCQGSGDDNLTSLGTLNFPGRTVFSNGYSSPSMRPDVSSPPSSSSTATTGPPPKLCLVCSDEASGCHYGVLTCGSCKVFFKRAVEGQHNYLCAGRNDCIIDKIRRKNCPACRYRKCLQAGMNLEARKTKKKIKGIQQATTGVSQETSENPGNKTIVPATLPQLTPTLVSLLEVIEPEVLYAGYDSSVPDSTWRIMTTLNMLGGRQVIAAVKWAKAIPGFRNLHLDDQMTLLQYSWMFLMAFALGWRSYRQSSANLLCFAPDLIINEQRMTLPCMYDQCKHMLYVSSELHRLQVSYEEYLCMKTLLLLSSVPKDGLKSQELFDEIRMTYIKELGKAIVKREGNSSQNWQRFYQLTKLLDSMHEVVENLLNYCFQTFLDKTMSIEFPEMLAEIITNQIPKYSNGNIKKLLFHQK

CC(O)Cn1cnc2c1c(=O)n(C)c(=O)n2C (configuration not stated)
inactive: Potency [1] | Potency [2] | Potency [3] | Potency [4] | outcome [5] | Potency [6] | fluorescence, relative to Rose Bengal [7] -0.388% [at 18.6 µM] | fluorescence, % of fluorescein control [8] 0.0515% [at 18.6 µM] | fluorescence, % of triamterene [9] -0.0145% [at 18.6 µM] | fluorescence, % of fluorescent control [10] 0.0437% [at 18.6 µM] | fluorescence, % of fluorescein [11] -0.0718% [at 18.6 µM] | fluorescence, % of fluorescent control [12] -0.136% [at 18.6 µM] | activity change [13] -0.0176% [at 18.6 µM] | fluorescence, % of fluorescent control [14] 0.243% [at 18.6 µM] | fluorescence, % of fluorescent control [15] -0.0952% [at 18.6 µM] | fluorescence, % of fluorescein control [16] -0.0191% [at 18.6 µM] | fluorescence, % of fluorescent control [17] 0.0234% [at 18.6 µM]

CC(C)N=C=NC(C)C
inactive: Potency [1] | Potency [2] | Potency [3] | Potency [4] | outcome [5] | Potency [6] | outcome [7] | outcome [8] | Potency [9] | outcome [10] | outcome [11] | Potency [12] | outcome [13] | outcome [14] | outcome [18] | Potency [15] | outcome [16] | Potency [17] | Potency [19] | Potency [20]

C=C(C)C(=O)OCCC(F)(F)C(F)(F)C(F)(F)C(F)(F)C(F)(F)C(F)(F)F
inactive: Potency [1] | Potency [2] | Potency [3] | Potency [4] | outcome [5] | Potency [6] | outcome [7] | outcome [8] | Potency [9] | outcome [10] | outcome [11] | Potency [12] | outcome [13] | outcome [14] | Potency [15] | outcome [16] | Potency [17] | Potency [19] | Potency [20]

CCC(=O)OCc1ccc(OC)cc1
inactive: Potency [1] | Potency [2] | Potency [3] | Potency [4] | outcome [5] | Potency [6] | outcome [7] | outcome [8] | Potency [9] | outcome [10] | outcome [11] | Potency [12] | outcome [13] | outcome [14] | outcome [18] | Potency [15] | outcome [16] | Potency [17] | Potency [19] | Potency [20]

O=S(=O)(Cl)c1c(Cl)cccc1Cl
inactive: Potency [1] | Potency [2] | Potency [3] | Potency [4] | outcome [5] | Potency [6] | outcome [7] | outcome [8] | Potency [9] | outcome [10] | outcome [11] | Potency [12] | outcome [13] | outcome [14] | Potency [15] | outcome [16] | Potency [17] | Potency [19] | Potency [20]

COC(=O)c1sccc1S(N)(=O)=O
inactive: Potency [1] | Potency [2] | Potency [3] | Potency [4] | outcome [5] | Potency [6] | outcome [7] | outcome [8] | Potency [9] | outcome [10] | outcome [11] | Potency [12] | outcome [13] | outcome [14] | outcome [18] | Potency [15] | outcome [16] | Potency [17] | Potency [19]

CC(=O)c1ccc[nH]1
inactive: Potency [1] | Potency [2] | Potency [3] | Potency [4] | outcome [5] | Potency [6] | outcome [7] | outcome [8] | Potency [9] | outcome [10] | outcome [11] | Potency [12] | outcome [13] | outcome [14] | outcome [18] | Potency [15] | outcome [16] | Potency [17] | Potency [19] | Potency [20]

CCC1CCC(CCC(=O)O)C1 (configuration not stated)
inactive: Potency [1] | Potency [2] | Potency [3] | Potency [4] | outcome [5] | Potency [6] | outcome [7] | outcome [8] | Potency [9] | outcome [10] | outcome [11] | Potency [12] | outcome [13] | outcome [14] | outcome [18] | Potency [15] | outcome [16] | Potency [17] | Potency [19]

CC12CC3CC(C)(C1)CC(N)(C3)C2
inactive: Potency [1] | Potency [2] | Potency [3] | Potency [4] | outcome [5] | Potency [6] | outcome [7] | outcome [8] | Potency [9] | outcome [10] | outcome [11] | Potency [12] | outcome [13] | outcome [14] | outcome [18] | Potency [15] | outcome [16] | Potency [17] | Potency [19] | Potency [20]

CC1CCc2nccnc21 (configuration not stated)
inactive: Potency [1] | Potency [2] | Potency [3] | Potency [4] | outcome [5] | Potency [6] | outcome [7] | outcome [8] | Potency [9] | outcome [10] | outcome [11] | Potency [12] | outcome [13] | outcome [14] | outcome [18] | Potency [15] | outcome [16] | Potency [17]

COC(=O)CC(C(C)=O)C(=O)OC (configuration not stated)
inactive: Potency [1] | Potency [2] | Potency [3] | Potency [4] | outcome [5] | Potency [6] | outcome [7] | outcome [8] | Potency [9] | outcome [10] | outcome [11] | Potency [12] | outcome [13] | outcome [14] | outcome [18] | Potency [15] | outcome [16] | Potency [17] | Potency [19] | Potency [20]

CC[C@H]1OC(=O)[C@H](C)[C@@H](O[C@H]2C[C@@](C)(OC)[C@@H](O)[C@H](C)O2)[C@H](C)[C@@H](O[C@@H]2O[C@H](C)C[C@H](N(C)C)[C@H]2O)[C@](C)(O)C[C@@H](C)C(=O)[C@H](C)[C@@H](O)[C@]1(C)O
inactive: Potency [1] | Potency [2] | Potency [3] | Potency [4] | outcome [5] | Potency [6] | outcome [7] | outcome [8] | Potency [9] | outcome [10] | outcome [11] | Potency [12] | outcome [13] | outcome [14] | outcome [18] | Potency [15] | outcome [16] | Potency [17]

C[C@@H]1C[C@H]2[C@@H]3CCC4=CC(=O)C=C[C@]4(C)[C@@]3(F)[C@@H](O)C[C@]2(C)[C@@]1(O)C(=O)COP(=O)(O)O
inactive: Potency [1] | Potency [2] | Potency [3] | Potency [4] | outcome [5] | Potency [6] | outcome [7] | outcome [8] | Potency [9] | outcome [10] | outcome [11] | Potency [12] | outcome [13] | outcome [14] | outcome [18] | Potency [15] | outcome [16] | Potency [17]

Cc1ccc(NC(=O)N(C)C)cc1NC(=O)N(C)C
inactive: Potency [1] | Potency [2] | Potency [3] | Potency [4] | outcome [5] | Potency [6] | outcome [7] | outcome [8] | Potency [9] | outcome [10] | outcome [11] | Potency [12] | outcome [13] | outcome [14] | outcome [18] | Potency [15] | outcome [16] | Potency [17] | Potency [19] | Potency [20]
